Assay results published in PubChem BioAssay (NCATS).
Records with an inconclusive call do not appear. Activity calls are given as the source filed them. Unless noted, calls follow the shape of the dose curve; as a rule, active = well fitted curve in the direction sought with a large enough effect; inconclusive = small, poorly fitted or top-dose-only effect, or another doubt; inactive = no such curve, though single readings can be large; an effect the other way counts as inactive or inconclusive.

What was measured:
[1] = Confirmation and Secondary Assay for Modulators of Hemoglobin Beta Chain Splicing at IVS2 705 locus (AID 930);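 also: HeLa cells stably expressing the EGFP-705 splicing reporter; GFP fluorescence per well restored by corrected splicing of the IVS2-705 intron in EGFP; series mostly up to about 46 µM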
Summary of the method: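 HeLa cells stably carrying EGFP interrupted by mutant beta-globin intron 2 (IVS2-705) treated 2 days at 37C with compound; 500 nM antisense PNA as control. Correct splicing read as total peak GFP intensity per well by laser-scanning cytometry.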

[2] = qHTS Assay for Lipid Storage Modulators (AID 1519; calls by dose curve; also: potency is read from the fitted curve at half-maximal effect); conditions: Drosophila S3 cells, BODIPY lipid droplet/cell ratio, laser cytometry, cells loaded with oleic acid
Summary of the method: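 Cells seeded at 5,000 per well were treated with compounds over a concentration series and loaded with oleic acid (400 uM, as added). Lipid droplet fluorescence (488 nm excitation, 500-530 nm channel) was read by laser-scanning cytometry and normalized to 20 uM Triacsin C.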

[3] = biological target: Ubiquitin carboxyl-terminal hydrolase 1 (Homo sapiens) (UniProt O94782); experiment: Inhibitors of USP1/UAF1: Pilot qHTS (AID 504865); also: potency is read from the fitted curve at half-maximal effect; nearly all actives have a fitted effect of over 35% in size
Summary of the method: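 Kinetic fluorescence assay: 1nM USP1/UAF1, 15 min compound preincubation, then 150nM Ub-Rho; 480/540 nm.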

[4] = system: Zika virus NS2B-NS3 protease (linked construct); experiment: Confirmatory screen NINDS AMC qHTS for Zika virus inhibitors (AID 1347152); also: nearly all actives have a fitted effect of over 70% in size; also: potency is read from the fitted curve at half-maximal effect
Summary of the method: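 In this dose-response qHTS, AMC release from 10 microM Bz-Nle-KRR-AMC by 1 nM linked protease is measured over 15 minutes (about 20% conversion) at pH 8.0. Percent inhibition is fitted to a 4-parameter Hill curve.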

[5] = system: Zika virus NS2B-NS3 protease (unlinked complex); experiment: Confirmatory screen GU AMC qHTS for Zika virus inhibitors (AID 1347153); also: nearly all actives have a fitted effect of over 70% in size
Summary of the method: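 Noncovalent NS2B hydrophilic domain/NS3 protease complex (25 nM) in 10 mM Tris-HCl pH 8.0, 0.01% Tween 20 was preincubated 15 min at room temperature with compounds. Then 10 µM AMC substrate (Km 18.3 µM) was added; fluorescence was read over 15 min and fitted to a 4-parameter Hill equation.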

[6] = Confirmatory screen NINDS Rhodamine qHTS for Zika virus inhibitors (AID 1347161); also: potency is read from the fitted curve at half-maximal effect; nearly all actives have a fitted effect of over 60% in size
Summary of the method: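 Enzyme (25 nM, linked NS2B-NS3) was preincubated 15 min with compound in 10 mM Tris-HCl pH 8.0, 0.01% Tween 20. Rhodamine110 substrate (1.5 microM) was then added and fluorescence read at start and after 15 min.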

[7] = system: Zika virus NS2B-NS3 protease (linked construct); experiment: 384 well plate NINDS Rhodamine confirmatory qHTS for Zika virus inhibitors (AID 1347164); also: potency is read from the fitted curve at half-maximal effect; nearly all actives have a fitted effect of over 65% in size
Summary of the method: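 Compounds are incubated about 15 minutes with linked protease (5, 30 or 60 nM final). Rhodamine 110-tagged Ac-LKRR substrate (10 microM final) is added and fluorescence measured after 25 minutes.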

[8] = Vero cells viability qHTS for Zika virus inhibitors (AID 1347167)
Summary of the method: (§1)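 Counter-screen for cytotoxicity of hits from NS2B-NS3 protease qHTS. Overnight-attached cells (2.5 x 10^5 cells/mL, DMEM/4% FBS) were dosed in titration, incubated 24 to 48 hours, then assayed by CellTiter Glo.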

[9] = HepG2 cells viability qHTS for Zika virus inhibitors (AID 1347168)
Summary of the method: as §1

[10] = Tertiary RLuc qRT-PCR qHTS assay for Zika virus inhibitors (AID 1347169); also: potency is read from the fitted curve at half-maximal effect; nearly all actives have a fitted effect of over 55% in size
Summary of the method: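 Orthogonal cell-based infection assay using recombinant ZIKV-RLuc (Cambodian) in Vero cells; compound added prior to virus at MOI 1-2. Incubation lasts 48-72 hrs at 37 degrees C before live-cell Renilla substrate is added and luminescence measured.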

[11] = Primary qHTS for small molecule stabilizers of the endoplasmic reticulum resident proteome: Secreted ER Calcium Modulated Protein (SERCaMP) assay (AID 1508630)
Summary of the method: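 GLuc-SERCaMP-expressing SH-SY5Y cells, pretreated 16 h with compound, are challenged with thapsigargin to empty ER calcium stores; after 4 h, coelenterazine is added directly to the medium and luminescence is imaged.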

[12] = biological target: Cytochrome P450 2D6 (Homo sapiens) (UniProt P10635); experiment: Cytochrome P450 family 2 subfamily D member 6 (CYP2D6) small molecule antagonists: luciferase biochemical (cell-free) qHTS assay (AID 1645840; active = well fitted curve in the direction sought with a large enough effect in the repeat runs; an effect the other way counts as inactive or inconclusive; also: potency is read from the fitted curve at half-maximal effect; nearly all actives have a fitted effect of over 55% in size)
Summary of the method: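 P450-Glo luminescent screen: recombinant CYP2D6 enzyme–proluciferin substrate mix preincubated with compound 10 min at room temperature, then NADPH regeneration added for 1 h at room temperature. Detection reagent added for 20 min; luciferin light read as relative luminescence units.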

[13] = biological target: Cytochrome P450 2C9 (Homo sapiens) (UniProt P11712); experiment: Cytochrome P450 family 2 subfamily C member 9 (CYP2C9) small molecule antagonists: luciferase biochemical (cell-free) qHTS assay (AID 1645842; active = well fitted curve in the direction sought with a large enough effect in the repeat runs; an effect the other way counts as inactive or inconclusive; also: potency is read from the fitted curve at half-maximal effect; nearly all actives have a fitted effect of over 55% in size)
Summary of the method: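 Luminescence, after 20 min with luciferin detection reagent, reflected CYP2C9 turnover during a 1 h NADPH-driven reaction at 37C. Enzyme-substrate mix contained 0.4% bovine serum albumin and was preincubated with compound 10 min at room temperature.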

[14] = biological target: Rap guanine nucleotide exchange factor 3 (Homo sapiens) (UniProt O95398); experiment: Confirmatory qHTS for agonist of cAMP-regulated guanine nucleotide exchange factor 3 (EPAC1) (AID 1645881);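 also: EPAC1 catalysed release of BODIPY-GDP from Rap1B seen as fluorescence loss; nearly all actives have a fitted effect of over 75% in size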
[15] = biological target: Rap guanine nucleotide exchange factor 4 (Homo sapiens) (UniProt Q8WZA2); experiment: Confirmatory qHTS for agonist of cAMP-regulated guanine nucleotide exchange factor 4 (EPAC2) (AID 1645884);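 also: nucleotide exchange releases bodipy-GDP from Rap1 and this lowers its fluorescence; nearly all actives have a fitted effect of over 65% in size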
[16] = biological target: Glutathione peroxidase 1 (Homo sapiens) (UniProt P07203); experiment: Primary qHTS Assay for Inhibitors of Recombinant Selenoprotein Glutathione Peroxidase 1 (GPX1) (AID 1845191); also: nearly all actives have a fitted effect of over 65% in size
Summary of the method: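 Recombinant GPX1 (10 nM final) was preincubated with compound for 30 min at room temperature, then reacted with 1 mM GSH, 0.5 mM CHP, 0.5 mM NADPH and 100 nM glutathione reductase; NADPH fluorescence (340/450 nm) was read at 0 and 15 min.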

[17] = biological target: Phospholipid hydroperoxide glutathione peroxidase GPX4 (Homo sapiens) (UniProt P36969); experiment: Primary qHTS Assay for Inhibitors of Recombinant Selenoprotein Glutathione Peroxidase 4 (GPX4) (AID 1845192); conditions: outcome: dose series up to 50 µM unless noted; also: potency is read from the fitted curve at half-maximal effect; nearly all actives have a fitted effect of over 65% in size
Summary of the method: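 GR-coupled readout: 100 nM GR, 1 mM GSH, 0.5 mM NADPH; NADPH fluorescence (ex 340/em 450 nm) read at t=0 and after 15 min RT. GPX4 200 nM, preincubated 30 min with compound; substrate 0.5 mM CHP.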

[18] = ZIKV-mCherry secondary qHTS for Zika virus inhibitors (AID 1347158); also: top concentration of the series differs between compounds
Summary of the method: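 Vero cells, 5,000/well, plated overnight at 37 °C, then compound added and infected with recombinant ZIKV-mCherry at MOI 1 for 48-72 h. PFA-fixed, Hoechst nuclear stain, high-content imaging; cells with mCherry intensity above 450 RFU scored infected, reported as percent infection.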

[19] = system: Zika virus NS2B-NS3 protease (linked); experiment: 384 well plate NINDS AMC confirmatory qHTS for Zika virus inhibitors (AID 1347163); also: potency is read from the fitted curve at half-maximal effect; nearly all actives have a fitted effect of over 50% in size
Summary of the method: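 Linked protease 5/30/60 nM final; cpds up to 1 mM final, ~15 min preinc. Substrate Ac-VKTGKR-AMC 30 microM final. RT, dark, 25 min; FI ex 355/em 460; normalized to no-enzyme/no-inhibitor ctrls.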

[20] = system: Zika virus NS2B-NS3 protease; experiment: Primary screen GU AMC qHTS for Zika virus inhibitors (AID 1347154); also: nearly all actives have a fitted effect of over 70% in size
Summary of the method: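 Unlinked Zika NS2B hydrophilic domain/NS3 protease domain noncovalent complex (25 nM final) in 10 mM Tris-HCl pH 8.0, 0.01% Tween 20, with AMC peptide substrate. Fluorescence (ex 340, em 450 nm) change over 15 min, room temperature; percent inhibition fitted to 4-parameter Hill equation.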

[21] = biological target: Glucocorticoid receptor (Homo sapiens) (UniProt P04150); experiment: GR-GFP Redistribution (AID 450;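 active = compounds whose dose series gives a full or clear partial fitted curve of increased nuclear translocation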; also: potency is read from the fitted curve at half-maximal effect); conditions: U2OS GR-GFP nuclear translocation, laser cytometry, 2 h
[22] = biological target: Glucocorticoid receptor (Homo sapiens) (UniProt P04150); experiment: GR-EFC Redistribution (AID 451; calls by dose curve; also: potency is read from the fitted curve at half-maximal effect); conditions: CHO-K1 GR-EFC translocation, beta-gal luminescence, 2 h
Summary of the method: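 CHO-K1 cells stably expressing nuclear-localized β-gal enzyme acceptor and GR fused C-terminally to the enzyme donor fragment; ligand-driven nuclear translocation restores β-gal by complementation. Compounds titrated up to 46 uM final, 2 h at 37 °C; luminescence read.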

[23] = biological target: Cytochrome P450 3A4 (Homo sapiens) (UniProt P08684); experiment: qHTS Assay for Activators of Cytochrome P450 3A4 (AID 885); also: nearly all actives have a fitted effect of over 65% in size
Summary of the method: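 20nM CYP3A4 + 25uM Luciferin-PPXE (=KM), 200mM KPO4; cpd 10 min RT; NADPH regen, 60 min RT; stop w/ detection buffer, 20 min; luminescence. Normalized to 57 uM ketoconazole.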

[24] = biological target: DNA dC->dU-editing enzyme APOBEC-3G (Homo sapiens) (UniProt Q9HC16); experiment: qHTS for inhibitors of Vif-A3G interactions: Validation (AID 588379)
Summary of the method: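 HeLa cells stably expressing Vif and A3G-eYFP, 700 cells/well, incubated overnight at 37 deg C, then exposed to compound overnight at 37 deg C. Inhibition of Vif-mediated degradation read as increased yellow fluorescence (Ex 488/Em 500-530) by laser-scanning cytometry.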

[25] = biological target: Rap guanine nucleotide exchange factor 4 (Homo sapiens) (UniProt Q8WZA2); experiment: Confirmatory qHTS for antagonist of cAMP-regulated guanine nucleotide exchange factor 4 (EPAC2) (AID 1645885); also: potency is read from the fitted curve at half-maximal effect; nearly all actives have a fitted effect of over 25% in size

Rap guanine nucleotide exchange factor 4 (Homo sapiens), sequence (Q8WZA2 whole entry, looked up): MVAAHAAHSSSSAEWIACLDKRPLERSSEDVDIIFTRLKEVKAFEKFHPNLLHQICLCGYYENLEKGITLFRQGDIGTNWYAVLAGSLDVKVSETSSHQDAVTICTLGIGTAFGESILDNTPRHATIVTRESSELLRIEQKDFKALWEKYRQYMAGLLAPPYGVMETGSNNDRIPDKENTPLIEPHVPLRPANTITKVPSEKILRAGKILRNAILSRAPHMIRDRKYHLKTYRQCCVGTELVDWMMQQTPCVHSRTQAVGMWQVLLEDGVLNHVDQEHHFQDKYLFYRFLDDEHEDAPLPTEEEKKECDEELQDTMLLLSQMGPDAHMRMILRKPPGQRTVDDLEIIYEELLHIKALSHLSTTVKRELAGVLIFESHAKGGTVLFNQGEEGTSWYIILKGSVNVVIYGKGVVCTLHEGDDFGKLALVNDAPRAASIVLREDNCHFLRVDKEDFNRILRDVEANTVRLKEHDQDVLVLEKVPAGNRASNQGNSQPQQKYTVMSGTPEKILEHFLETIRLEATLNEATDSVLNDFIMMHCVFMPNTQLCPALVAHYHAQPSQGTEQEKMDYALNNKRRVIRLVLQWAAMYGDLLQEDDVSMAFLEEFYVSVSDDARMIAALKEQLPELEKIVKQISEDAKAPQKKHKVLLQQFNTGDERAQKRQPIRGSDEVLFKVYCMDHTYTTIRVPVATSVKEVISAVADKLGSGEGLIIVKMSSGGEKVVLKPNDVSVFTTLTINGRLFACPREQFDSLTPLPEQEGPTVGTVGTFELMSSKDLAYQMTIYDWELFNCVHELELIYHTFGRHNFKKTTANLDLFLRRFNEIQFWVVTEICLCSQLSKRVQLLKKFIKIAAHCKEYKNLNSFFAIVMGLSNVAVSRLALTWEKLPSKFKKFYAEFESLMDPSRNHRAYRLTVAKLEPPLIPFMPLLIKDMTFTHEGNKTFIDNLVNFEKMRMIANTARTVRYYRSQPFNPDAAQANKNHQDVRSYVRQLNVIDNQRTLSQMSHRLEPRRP
Rap guanine nucleotide exchange factor 3 (Homo sapiens), sequence (O95398 whole entry, looked up): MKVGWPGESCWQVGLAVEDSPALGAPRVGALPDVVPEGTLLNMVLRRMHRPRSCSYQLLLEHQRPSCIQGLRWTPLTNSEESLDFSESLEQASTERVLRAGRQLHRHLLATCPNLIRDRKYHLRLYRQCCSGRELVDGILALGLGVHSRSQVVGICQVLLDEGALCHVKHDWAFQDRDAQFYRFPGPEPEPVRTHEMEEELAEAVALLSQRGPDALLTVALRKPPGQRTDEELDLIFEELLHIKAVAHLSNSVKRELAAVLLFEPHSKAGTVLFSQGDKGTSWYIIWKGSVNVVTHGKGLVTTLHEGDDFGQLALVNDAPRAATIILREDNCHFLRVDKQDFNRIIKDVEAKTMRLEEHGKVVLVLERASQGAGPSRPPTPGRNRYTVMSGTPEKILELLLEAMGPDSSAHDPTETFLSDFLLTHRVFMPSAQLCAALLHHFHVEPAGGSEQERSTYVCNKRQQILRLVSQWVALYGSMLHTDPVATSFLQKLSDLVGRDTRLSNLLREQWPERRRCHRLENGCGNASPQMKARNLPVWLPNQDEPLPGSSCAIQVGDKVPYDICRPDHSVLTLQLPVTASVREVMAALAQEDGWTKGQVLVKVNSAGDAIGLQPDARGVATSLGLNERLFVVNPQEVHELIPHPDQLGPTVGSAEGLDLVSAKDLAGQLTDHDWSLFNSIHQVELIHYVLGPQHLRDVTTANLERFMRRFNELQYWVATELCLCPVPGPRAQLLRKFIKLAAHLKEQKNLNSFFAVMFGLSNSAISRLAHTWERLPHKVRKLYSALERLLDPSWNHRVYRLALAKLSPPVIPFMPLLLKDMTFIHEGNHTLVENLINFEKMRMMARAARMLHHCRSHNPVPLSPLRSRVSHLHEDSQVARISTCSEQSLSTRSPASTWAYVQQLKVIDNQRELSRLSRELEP
Ubiquitin carboxyl-terminal hydrolase 1 (Homo sapiens), sequence (O94782 whole entry, looked up): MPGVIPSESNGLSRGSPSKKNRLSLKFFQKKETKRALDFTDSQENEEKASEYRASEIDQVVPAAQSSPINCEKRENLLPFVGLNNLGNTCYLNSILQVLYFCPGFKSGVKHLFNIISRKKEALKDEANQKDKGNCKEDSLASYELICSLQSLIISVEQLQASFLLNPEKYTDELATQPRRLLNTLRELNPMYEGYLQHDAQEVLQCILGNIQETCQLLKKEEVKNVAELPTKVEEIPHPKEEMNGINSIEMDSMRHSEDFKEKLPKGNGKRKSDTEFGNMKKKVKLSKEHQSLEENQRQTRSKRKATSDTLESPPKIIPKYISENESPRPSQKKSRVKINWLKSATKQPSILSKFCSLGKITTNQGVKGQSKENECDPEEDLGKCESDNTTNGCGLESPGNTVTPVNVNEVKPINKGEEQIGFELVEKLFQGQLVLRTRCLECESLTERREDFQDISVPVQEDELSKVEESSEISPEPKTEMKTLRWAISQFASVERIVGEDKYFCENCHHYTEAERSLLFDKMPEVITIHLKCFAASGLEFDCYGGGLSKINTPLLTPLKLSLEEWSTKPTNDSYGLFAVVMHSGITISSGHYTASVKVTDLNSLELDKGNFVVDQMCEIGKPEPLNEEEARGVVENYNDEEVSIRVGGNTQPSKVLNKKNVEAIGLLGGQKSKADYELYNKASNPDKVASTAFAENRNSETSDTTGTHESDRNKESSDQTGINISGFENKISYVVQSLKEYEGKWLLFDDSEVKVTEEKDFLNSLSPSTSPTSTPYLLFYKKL
Glucocorticoid receptor (Homo sapiens), sequence (P04150 whole entry, looked up, the tested form may be a part): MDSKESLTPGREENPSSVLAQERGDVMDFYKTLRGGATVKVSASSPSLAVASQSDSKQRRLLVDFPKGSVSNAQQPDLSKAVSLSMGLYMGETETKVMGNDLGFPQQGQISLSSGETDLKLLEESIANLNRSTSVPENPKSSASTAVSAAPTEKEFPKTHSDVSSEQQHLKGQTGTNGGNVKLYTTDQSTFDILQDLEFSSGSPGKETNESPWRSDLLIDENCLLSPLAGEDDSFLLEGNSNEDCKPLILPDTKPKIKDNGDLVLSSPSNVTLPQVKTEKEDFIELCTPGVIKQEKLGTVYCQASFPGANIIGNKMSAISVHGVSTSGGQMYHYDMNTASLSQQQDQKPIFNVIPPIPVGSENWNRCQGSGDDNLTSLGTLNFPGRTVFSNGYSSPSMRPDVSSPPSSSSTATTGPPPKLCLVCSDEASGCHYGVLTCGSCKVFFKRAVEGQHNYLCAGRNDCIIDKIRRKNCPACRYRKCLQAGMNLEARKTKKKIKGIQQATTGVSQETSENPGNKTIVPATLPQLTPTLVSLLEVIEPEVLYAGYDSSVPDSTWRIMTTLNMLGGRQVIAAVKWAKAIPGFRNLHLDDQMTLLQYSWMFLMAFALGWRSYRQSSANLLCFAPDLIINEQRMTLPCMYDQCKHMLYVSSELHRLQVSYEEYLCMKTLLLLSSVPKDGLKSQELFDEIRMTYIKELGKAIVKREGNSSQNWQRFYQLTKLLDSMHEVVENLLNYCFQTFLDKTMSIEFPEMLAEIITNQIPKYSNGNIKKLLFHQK
Cytochrome P450 3A4 (Homo sapiens), sequence (P08684 whole entry, looked up): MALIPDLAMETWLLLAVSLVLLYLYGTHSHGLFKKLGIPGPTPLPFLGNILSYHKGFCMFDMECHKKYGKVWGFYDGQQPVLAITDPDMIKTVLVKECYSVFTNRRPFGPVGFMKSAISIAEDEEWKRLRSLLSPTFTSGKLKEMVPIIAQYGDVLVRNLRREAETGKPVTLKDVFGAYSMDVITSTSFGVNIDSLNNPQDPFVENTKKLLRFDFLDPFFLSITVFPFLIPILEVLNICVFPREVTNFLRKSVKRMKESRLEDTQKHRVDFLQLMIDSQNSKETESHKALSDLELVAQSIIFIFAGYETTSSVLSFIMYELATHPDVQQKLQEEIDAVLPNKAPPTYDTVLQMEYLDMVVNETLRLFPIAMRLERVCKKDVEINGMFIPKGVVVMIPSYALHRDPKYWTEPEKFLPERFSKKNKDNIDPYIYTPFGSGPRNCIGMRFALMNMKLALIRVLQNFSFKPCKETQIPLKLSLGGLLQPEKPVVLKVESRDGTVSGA
Glutathione peroxidase 1 (Homo sapiens), sequence (P07203 whole entry, looked up): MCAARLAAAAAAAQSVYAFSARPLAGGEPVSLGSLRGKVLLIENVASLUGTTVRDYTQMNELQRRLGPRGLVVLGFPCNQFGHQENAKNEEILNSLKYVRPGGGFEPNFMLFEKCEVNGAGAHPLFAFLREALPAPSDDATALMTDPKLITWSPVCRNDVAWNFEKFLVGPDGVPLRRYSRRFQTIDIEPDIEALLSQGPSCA
Cytochrome P450 2D6 (Homo sapiens), sequence (P10635 whole entry, looked up): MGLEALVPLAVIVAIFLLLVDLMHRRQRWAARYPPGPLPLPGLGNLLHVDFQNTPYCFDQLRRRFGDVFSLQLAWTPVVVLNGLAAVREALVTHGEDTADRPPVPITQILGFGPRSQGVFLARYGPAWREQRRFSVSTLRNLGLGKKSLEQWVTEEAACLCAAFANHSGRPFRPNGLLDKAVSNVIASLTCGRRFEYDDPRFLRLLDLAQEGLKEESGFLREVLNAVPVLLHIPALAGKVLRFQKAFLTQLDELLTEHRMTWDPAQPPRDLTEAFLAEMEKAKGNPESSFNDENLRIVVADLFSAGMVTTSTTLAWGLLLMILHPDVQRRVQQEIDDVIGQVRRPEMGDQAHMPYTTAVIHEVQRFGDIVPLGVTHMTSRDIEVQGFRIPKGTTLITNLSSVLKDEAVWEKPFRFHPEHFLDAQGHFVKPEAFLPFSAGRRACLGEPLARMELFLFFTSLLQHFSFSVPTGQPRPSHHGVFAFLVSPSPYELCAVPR
Phospholipid hydroperoxide glutathione peroxidase GPX4 (Homo sapiens), sequence (P36969 whole entry, looked up): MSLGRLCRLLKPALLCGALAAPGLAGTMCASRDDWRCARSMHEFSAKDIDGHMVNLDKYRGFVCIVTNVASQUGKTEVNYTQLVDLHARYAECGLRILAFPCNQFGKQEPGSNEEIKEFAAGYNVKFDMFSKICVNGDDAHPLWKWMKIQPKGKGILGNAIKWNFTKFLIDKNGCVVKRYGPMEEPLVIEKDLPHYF

CCOc1nc2cccc(C(=O)OC(C)OC(=O)OC3CCCCC3)c2n1Cc1ccc(-c2ccccc2-c2nn[nH]n2)cc1 (centres undefined)
active: Potency [2] 7.94 µM | Potency [3] 22.4 µM | Potency [4] 12.1 µM | Potency [5] 17.1 µM | Potency [6] 1.24 µM | Potency [7] 12.6 µM | Potency [10] 14.7 µM | Potency [12] 13.5 µM | Potency [13] 4.77 µM | Potency [17] 7.94 µM
-78.8%: max response ([2]; measured here: lipid channel max response)
inactive: outcome [1] | Potency [8] | Potency [9] | Potency [11] | outcome [14] | outcome [15] | Potency [16]
-28.3%: max response ([2]; measured here: cell count channel max response)

Clc1ccc(-c2nn3c(COc4cc(Cl)c(OCc5nnc6sc(-c7ccc(Cl)cc7)nn56)cc4Cl)nnc3s2)cc1
active: Potency [4] 20 µM | Potency [6] 6.31 µM | Potency [19] 14.1 µM | Potency [7] 28.2 µM
inactive: Potency [18]

O=C(NCCCCN1CCN(c2cccc(Cl)c2Cl)CC1)c1ccc2c(c1)Cc1ccccc1-2
inactive: Potency [20]

N#Cc1ccccc1S(=O)(=O)N[C@H]1CO[C@H]2[C@@H]1OC[C@H]2OC(=O)Nc1ccc(Oc2ccccc2)cc1
inactive: Potency [4] | Potency [5]
active: Potency [10] 7.39 µM

Cc1cc(C)cc(C(=O)N(C)[C@H](Cc2ccc(-c3ccccc3)cc2)C(=O)N[C@@H](Cc2c[nH]c3ccccc23)C(=O)O)c1
active: Potency [3] 79.4 µM | Potency [4] 9.61 µM | Potency [5] 19.2 µM | Potency [6] 1.75 µM | Potency [19] 158 µM | Potency [7] 28.2 µM | Potency [25] 55.5 µM
inactive: Potency [21] > 46 µM | Potency [22] > 46 µM | Potency [23] | Potency [24] | Potency [8] | Potency [9] | Potency [11] | outcome [14] | outcome [15]
